“And” between values parts separate entries of the source, which are not always exact repeats. Equal values may be shown once. Out of some 5,500 compounds screened, about 2,000 (36%) were called active. About 18% were inconclusive and are not listed. Rule as the data show it: active = normalized growth mostly below about 0.91 (no sharp cut-off); inconclusive = no clear call, values can overlap the other calls; inactive = mostly above about 0.92. Some of the results follow.
Assay: chemical genetic growth profiling, strain panel (AID 1159580);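 also: tested at 20 µM; growth read once vehicle control cultures reached saturation at 30 °C; 1 = growth at the plate median or of vehicle wells; lower values mean less growth of the strain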
Details: S. cerevisiae deletion strains, growth OD

Measured: normalized growth

O=c1n(CCCN2CCN(c3cccc(Cl)c3)CC2)nc2ccccn12
inactive: locus YAL013W, strain DEP1, stronger effect = lower value 0.995 | locus YAL021C, strain ccr4, stronger effect = lower value 0.939 | locus YAL026C, strain drs2, stronger effect = lower value 0.987 | locus YAL030W, strain snc1, stronger effect = lower value 0.988 | locus YAL040C, strain CLN3, stronger effect = lower value 0.987 | locus YBL061C, strain skt5, stronger effect = lower value 0.983 | locus YBR009C, strain hhf1, stronger effect = lower value 0.983 | locus YBR021W, strain FUR4, stronger effect = lower value 0.998 | locus YBR023C, strain chs3, stronger effect = lower value 0.981 | locus YBR171W, strain sec66, stronger effect = lower value 0.979 | locus YBR229C, strain ROT2, stronger effect = lower value 0.951 | locus YBR231C, strain swc5, stronger effect = lower value 0.981 | locus YBR279W, strain paf1, stronger effect = lower value 0.985 | locus YCL011C, strain gbp2, stronger effect = lower value 0.976 | locus YCL016C, strain dcc1, stronger effect = lower value 0.982 | locus YCL029C, strain bik1, stronger effect = lower value 0.987 | locus YCL061C, strain MRC1 (second series), stronger effect = lower value 0.998 | locus YCL061C, strain MRC1, stronger effect = lower value 0.984 | locus YCL069W, strain vba3, stronger effect = lower value 0.975 | locus YCR088W, strain abp1, stronger effect = lower value 0.978 | locus YDL005C, strain med2, stronger effect = lower value 0.965 | locus YDL035C, strain GPR1, stronger effect = lower value 0.984 | locus YDL040C, strain nat1, stronger effect = lower value 0.979 | locus YDL074C, strain BRE1, stronger effect = lower value 0.941 | locus YDL101C, strain DUN1, stronger effect = lower value 0.97 | locus YDL134C, strain PPH21, stronger effect = lower value 1 | locus YDL185W, strain tfp1, stronger effect = lower value 0.982 | locus YDL192W, strain arf1, stronger effect = lower value 0.986 | locus YDR001C, strain nth1, stronger effect = lower value 0.986 | locus YDR069C, strain doa4, stronger effect = lower value 0.966 | locus YDR101C, strain arx1, stronger effect = lower value 0.97 | locus YDR137W, strain rgp1, stronger effect = lower value 0.94 | locus YDR150W, strain NUM1, stronger effect = lower value 0.992 | locus YDR159W, strain sac3, stronger effect = lower value 0.956 | locus YDR162C, strain NBP2, stronger effect = lower value 0.991 | locus YDR195W, strain ref2 0.977 | locus YDR297W, strain sur2, stronger effect = lower value 0.98 | locus YDR318W, strain mcm21, stronger effect = lower value 0.998 | locus YDR334W, strain swr1, stronger effect = lower value 0.964 | locus YDR335W, strain msn5, stronger effect = lower value 0.984 | locus YDR363W, strain ESC2, stronger effect = lower value 0.998 | locus YDR388W, stronger effect = lower value 0.989 | locus YDR392W, strain spt3, stronger effect = lower value 0.95 | locus YDR502C, strain sam2, stronger effect = lower value 0.989 | locus YEL003W, strain gim4, stronger effect = lower value 0.986 | locus YEL037C, strain rad23, stronger effect = lower value 0.964 | locus YEL061C, strain CIN8 (second series), stronger effect = lower value 0.975 | locus YEL061C, strain CIN8, stronger effect = lower value 0.986 | locus YER002W, strain NOP16, stronger effect = lower value 1 | locus YER015W, strain faa2, stronger effect = lower value 0.978 | locus YER016W, strain bim1, stronger effect = lower value 0.987 | locus YER110C, stronger effect = lower value 0.984 | locus YER111C, strain swi4, stronger effect = lower value 0.971 | locus YER155C, strain BEM2 (second series), stronger effect = lower value 0.948 | locus YER155C, strain BEM2, stronger effect = lower value 0.994 | locus YER167W, strain BCK2, stronger effect = lower value 1 | locus YFR010W, strain ubp6, stronger effect = lower value 0.975 | locus YGL078C, strain dbp3, stronger effect = lower value 0.999 | locus YGL086W, strain mad1, stronger effect = lower value 0.976 | locus YGL167C, strain pmr1, stronger effect = lower value 0.976 | locus YGL173C, strain kem1, stronger effect = lower value 0.973 | locus YGL227W, strain vid30, stronger effect = lower value 0.985 | locus YGL240W, strain doc1, stronger effect = lower value 0.98 | locus YGL248W, strain PDE1, stronger effect = lower value 0.964 | locus YGL253W, strain hxk2, stronger effect = lower value 0.999 | locus YGR078C, strain PAC10, stronger effect = lower value 0.99 | locus YGR135W, strain pre9, stronger effect = lower value 1.03 | locus YGR229C, strain SMI1, stronger effect = lower value 1.01 | locus YGR252W, strain gcn5, stronger effect = lower value 0.993 | locus YHR013C, strain ard1, stronger effect = lower value 0.854 | locus YHR027C, strain rpn1, stronger effect = lower value 0.978 | locus YHR030C, strain SLT2, stronger effect = lower value 1 and 0.995 | locus YHR079C, strain IRE1 (second series), stronger effect = lower value 0.998 | locus YHR079C, strain IRE1, stronger effect = lower value 1 | locus YHR094C, strain hxt1, stronger effect = lower value 0.99 | locus YHR129C, strain ARP1, stronger effect = lower value 0.994 | locus YHR142W, strain chs7, stronger effect = lower value 0.985 | locus YHR200W, strain rpn10, stronger effect = lower value 0.997 | locus YIL066C, strain RNR3, stronger effect = lower value 0.955 | locus YIL073C, strain SPO22, stronger effect = lower value 1.13 | locus YIL125W, strain kgd1, stronger effect = lower value 0.988 | locus YIR030C, strain dcg1, stronger effect = lower value 0.987 | locus YJL092W, strain hpr5, stronger effect = lower value 0.97 | locus YJL095W, strain BCK1 (second series), stronger effect = lower value 0.987 | locus YJL095W, strain BCK1, stronger effect = lower value 0.898 and 1 | locus YJL115W, strain asf1, stronger effect = lower value 0.978 | locus YJL129C, strain trk1, stronger effect = lower value 0.946 | locus YJL134W, strain LCB3, stronger effect = lower value 0.992 | locus YJL154C, strain vps35, stronger effect = lower value 0.975 | locus YJL164C, strain tpk1, stronger effect = lower value 0.984 | locus YJL166W, strain qcr8, stronger effect = lower value 0.969 | locus YJL168C, strain set2, stronger effect = lower value 0.993 | locus YJL187C, strain SWE1 (second series), stronger effect = lower value 0.932 | locus YJL187C, strain SWE1, stronger effect = lower value 0.979 | locus YJR043C, strain POL32, stronger effect = lower value 0.936

Source: PubChem BioAssay AID1159580 (chemical genetic matrix, 2015)
